Assay results published in the supplement of paper PMC12340641.
Counter-ions that a name gives are not always drawn.

Legend:
[1] = target: IKZF1 (dCK*-IKZF1 fusion in HEK293FT) (UniProt Q13422); test: inhibition of IKZF1 HTRF signal (DMSO = 0%, pomalidomide 10 uM = 100%); higher = lower IKZF1 protein level; settings: compound concentration: 5 uM, overnight (~20 h)
Procedure, shortened: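 For percent inhibition of IKZF1 signal, each plate was normalised to vehicle and to a reference degrader. Cells were HEK293FT stably expressing an IKZF1 fusion, plated at 2000/well in 384-well format and treated overnight at 37 °C with 5 μM compound, one well each. Lysates were probed overnight with a commercial HTRF total-IKZF1 antibody kit, with the 665/620 nm ratio background-subtracted and vehicle and degrader fixed at 0% and 100%.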

HEK293FT dCK*-only = test: relative growth in counter assay (no AraC = 100%, AraC + DMSO = 0%); higher = more growth rescue independent of IKZF1; settings: compound concentration: 5 uM; AraC concentration: 0.3 uM; overnight pretreatment + 4 days AraC
Procedure, shortened: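 HEK293FT cells carrying only an engineered kinase construct were plated at 300 per well (384-well) and given 5 μM compound 2 h later. Following overnight at 37 °C, a nucleoside suicide substrate (0.3 μM) plus medium was added for 4 days. Hoechst 33342-stained nuclei were imaged and counted on day 5, with 100% assigned to wells without suicide substrate and 0% to substrate plus vehicle on each plate.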

HEK293FT dCK*-IKZF1 = test: relative growth recovery (pomalidomide 10 uM = 100%, DMSO = 0%); higher = more growth rescue (IKZF1 fusion degradation); settings: compound concentration: 5 uM; AraC concentration: 0.3 uM; overnight pretreatment + 4 days AraC
Procedure, shortened: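 Means of duplicates from different days are given for growth recovery, normalised per plate against a reference degrader and vehicle. The reference degrader set the 100% level and vehicle the 0% level. HEK293FT cells stably expressing a deoxycytidine kinase–IKZF1 fusion (300/well, 384-well) received 5 μM compound 2 h after seeding and, after overnight at 37 °C, 0.3 μM of a nucleoside suicide substrate plus medium for 4 days. Nuclei stained with Hoechst 33342 were then counted by whole-well imaging on day 5.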

IKZF1 (dCK*-IKZF1 fusion in HEK293FT), sequence (Q13422 whole entry, looked up, the tested form may be a part): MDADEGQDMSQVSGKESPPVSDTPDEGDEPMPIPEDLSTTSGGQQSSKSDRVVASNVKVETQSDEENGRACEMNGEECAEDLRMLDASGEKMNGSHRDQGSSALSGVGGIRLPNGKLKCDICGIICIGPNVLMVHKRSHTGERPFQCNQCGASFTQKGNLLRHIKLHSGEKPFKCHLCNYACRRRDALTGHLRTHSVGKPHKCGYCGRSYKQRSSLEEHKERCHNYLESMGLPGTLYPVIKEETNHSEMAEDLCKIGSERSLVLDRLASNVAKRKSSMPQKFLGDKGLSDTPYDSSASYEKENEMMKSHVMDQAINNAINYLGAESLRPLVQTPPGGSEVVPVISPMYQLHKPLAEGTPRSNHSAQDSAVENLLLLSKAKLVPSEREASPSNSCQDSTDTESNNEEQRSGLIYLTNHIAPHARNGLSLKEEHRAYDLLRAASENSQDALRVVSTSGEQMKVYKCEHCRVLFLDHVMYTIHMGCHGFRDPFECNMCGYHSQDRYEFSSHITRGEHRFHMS

| SMILES | inhibition of IKZF1 HTRF signal [1] [%] | relative growth in counter assay (HEK293FT dCK*-only) [%] | relative growth recovery (HEK293FT dCK*-IKZF1) [%] |
| --- | --- | --- | --- |
| CCCCC(CC)COc1ccc(-c2nc(-c3ccc(OC)cc3)nc(-c3ccc(OCC(CC)CCCC)cc3O)n2)c(O)c1 (stereo not drawn) | -35.1 | 12.9 | 1.75 |
| C(=C\c1ccccc1)/CN1CCN(C(c2ccccc2)c2ccccc2)CC1 | -25.9 | -3.15 | 1.06 |
| CCCS(=O)c1ccc2nc(NC(=O)OC)[nH]c2c1 (stereo not drawn) [Albendazole Oxide (Ricobendazole)] | 24.3 | -7.11 | -2.83 |
| CN(C)CC/C=C1/c2ccccc2Sc2ccc(Cl)cc21 | -9.91 | 11.5 | -0.74 |
| COC1=C(OC)C(=O)C(CCCCCCCCCCO)=C(C)C1=O | 41.8 | -5.9 | -2.21 |
| CCN(CC)CCOc1ccc2c(c1)C(=O)c1cc(OCCN(CC)CC)ccc1-2 | -2.01 | -26.5 | -8.99 |
| O=C(NCCO[N+](=O)[O-])c1cccnc1 | -26.3 | -5.9 | -1.74 |
| COc1cc([C@@H]2c3cc4c(cc3[C@@H](O[C@@H]3O[C@@H]5CO[C@@H](C)O[C@H]5[C@H](O)[C@H]3O)[C@H]3COC(=O)[C@H]23)OCO4)cc(OC)c1O [Etoposide] | -29.2 | -34.7 | -12.5 |
| OCCN1CCN(CCCN2c3ccccc3Sc3ccc(C(F)(F)F)cc32)CC1 | -11.9 | 12 | 3.6 |
| CC(C)COCC(CN(Cc1ccccc1)c1ccccc1)N1CCCC1 (stereo not drawn) [bepridil] | 21.1 | -3.99 | -1.14 |
| Cc1cccc(C)c1NC(=O)C[N+](C)(C)C | -41.2 | 0.1 | -1.7 |
| COc1cc(NS(C)(=O)=O)ccc1Nc1c2ccccc2nc2ccccc12 | -14.1 | -35.1 | -13.2 |
| CCN(CC)CCCC(C)Nc1nc(C)cc(Nc2ccc3nc(C)cc(N)c3c2)n1 (stereo not drawn) | -45.1 | -7.4 | 0.345 |
| COc1cc([C@@H]2c3cc4c(cc3[C@@H](O[C@@H]3O[C@@H]5CO[C@@H](C)O[C@H]5[C@H](O)[C@H]3O)[C@H]3COC(=O)C23)OCO4)cc(OC)c1O (stereo partly drawn) [Etoposide] | -10.2 | -34.7 | -12.9 |
| COc1ccc2nc3cc(Cl)ccc3c(Nc3cc(CN4CCCC4)c(O)c(CN4CCCC4)c3)c2n1 | -32.1 | -29.1 | -10.1 |
| COCCN(C(=O)c1cc(OC)c(OC)c(OC)c1)c1nc(-c2ccccc2)cs1 [eact] | -41.3 | -0.03 | -1.76 |
| CCCCCCCCCCCCCCCC[N+](C)(C)Cc1ccccc1 [Benzyldimethylhexadecylammonium chloride hydrate] | 20.2 | -20.7 | -4.92 |
| CCCSc1ccc2[nH]c(NC(=O)OC)nc2c1 | -15.2 | -32.2 | -11.2 |
| OC(c1cc(C(F)(F)F)nc2c(C(F)(F)F)cccc12)C1CCCCN1 (stereo not drawn) [Mefloquine HCl] | -25.2 | -1.31 | -6.05 |
| CN(Cc1cnc2nc(N)nc(N)c2n1)c1ccc(C(=O)NC(CCC(=O)O)C(=O)O)cc1 (stereo not drawn) [Methotrexate] | -46 | -30.3 | -9.97 |
| Clc1ccc2c(NCCNc3ccnc4cc(Cl)ccc34)ccnc2c1 | -19.4 | -2.86 | -1.39 |
| NC(=S)N/N=C/c1ncccc1N [Triapine] | -21.7 | -34.8 | -13 |
| O=C(/C=C/c1ccc(O)c(O)c1)c1ccc(O)cc1O [Butein] | 8.77 | -27.3 | -8.42 |
| CCOC(=O)C1=C(C)NC(C)=C(C(=O)OC)C1c1cccc(Cl)c1Cl (stereo not drawn) | 18 | -9.69 | -1.19 |
| NS(=O)(=O)c1ccc(S(=O)(=O)Nc2cccc3c(Cl)c[nH]c23)cc1 [Indisulam] | -6.45 | -24.4 | -3.02 |
| COC(=O)Nc1nc2ccc(Sc3ccccc3)cc2[nH]1 | -26.6 | -32.4 | -9.72 |
